Paper PMC6925144, “A prospective compound screening contest identified broader inhibitors for Sirtuin 1” (Scientific Reports, 2019)
Whole data set: some 3,200 compounds, median “TSA(with NAD+) / Primary screening (TSA) / delta Tm (K)” near -0.04, cut for the highest 2% near 0.37. The list comes from a sample in which the highest values are over-represented; it also holds similar structures and randomly drawn compounds.

biological target: NAD-dependent deacetylase Sirtuin 1 (human, UniProt Q96EB6); experiment: primary screen, delta tm; set-up: single well (n = 1, as 'the same TSA'); conditions: 10 µM
Sequence (Q96EB6 2-747 limits assumed): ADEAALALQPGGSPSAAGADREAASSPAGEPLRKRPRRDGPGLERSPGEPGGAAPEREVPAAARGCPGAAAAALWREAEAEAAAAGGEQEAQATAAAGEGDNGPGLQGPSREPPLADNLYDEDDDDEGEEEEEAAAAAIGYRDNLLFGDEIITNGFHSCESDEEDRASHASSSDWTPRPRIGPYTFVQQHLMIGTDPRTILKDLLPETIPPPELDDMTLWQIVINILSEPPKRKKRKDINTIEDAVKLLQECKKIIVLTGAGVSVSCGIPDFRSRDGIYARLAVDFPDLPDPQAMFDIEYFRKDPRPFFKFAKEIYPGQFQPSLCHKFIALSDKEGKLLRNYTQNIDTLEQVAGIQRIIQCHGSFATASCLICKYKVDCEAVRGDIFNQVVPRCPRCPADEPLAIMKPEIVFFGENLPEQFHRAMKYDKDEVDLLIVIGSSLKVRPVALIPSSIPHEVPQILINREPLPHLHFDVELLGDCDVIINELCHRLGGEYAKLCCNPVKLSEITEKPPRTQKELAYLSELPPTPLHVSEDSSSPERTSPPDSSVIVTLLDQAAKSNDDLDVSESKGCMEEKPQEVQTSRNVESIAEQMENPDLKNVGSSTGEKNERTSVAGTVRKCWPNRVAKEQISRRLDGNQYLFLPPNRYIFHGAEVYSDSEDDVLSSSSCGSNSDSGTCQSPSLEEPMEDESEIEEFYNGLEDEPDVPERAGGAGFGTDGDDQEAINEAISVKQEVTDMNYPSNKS

| SMILES | TSA(with NAD+) / Primary screening (TSA) / delta Tm (K) |
| --- | --- |
| O=C(CCc1ccccc1)Nc1ccccc1Cc1ccccc1 | -0.06 |
| Cc1ccc(N(C)S(=O)(=O)c2cccc(C(=O)Nc3cccc(C(=O)NC4CC4)c3)c2)cc1 | -0.03 |
| O=C1NC(=S)NC(=O)C1=Cc1ccc(-c2ccc(SC(F)F)cc2)o1 | -0.43 |
| CC(N)C(N)=O (stereo not drawn) | -0.19 |
| O=c1c2ccccc2ncn1CC(O)c1ccccc1Cl (stereo not drawn) | 0.38 |
| NC(=O)c1cc(C2CCCN(c3nccc(-n4cccn4)n3)C2)n[nH]1 (stereo not drawn) | 0.05 |
| COc1ccc(/C=C2/Oc3cc(O)ccc3C2=O)c(OC)c1 | 0.12 |
| O=C(Nc1ccc(N2CCN(Cc3ccccc3)CC2)cc1)c1cccc2cccnc12 | 0.01 |
| O=C1NC(=S)NC(=O)C1=Cc1cn(-c2ccccc2)nc1-c1cc2ccccc2o1 | 0.56 |
| Cc1ccc(C(=O)Nc2nc3ccc(NS(=O)(=O)c4ccc5c(c4)CCC(=O)N5)cc3s2)s1 | 0.46 |
| C/C(=N/N)c1ccc2c(c1)-c1ccccc1C2 | -0.14 |
| O=C(CCC(=O)c1ccccc1)Nc1ccccc1Cc1ccccc1 | -0.11 |
| CCOc1ccc(/C=C(/C#N)C(=O)c2c[nH]c3cc(F)ccc23)cc1 | -0.03 |
| Cc1ccc(C(=O)OCc2ccc(C(=O)Nc3ccccc3)cc2)cc1 | -0.18 |
| CC1CCc2[nH]c3ccc(C(=O)Nc4cccc(S(=O)(=O)N(C)c5ccccc5)c4)cc3c2C1 (stereo not drawn) | 0.39 |
| O=C1/C(=C/c2cccc(O)c2)Oc2cc(O)ccc21 | -0.14 |
| NC(=O)CC1CCN(C(=O)CCc2c[nH]c3ccccc23)CC1 | -0.03 |
| COc1cccc(C(C)NCc2ccc3[nH]c(=O)[nH]c3c2)c1 (stereo not drawn) | -0.08 |
| Cc1ccc(-c2nn(-c3ccccc3)cc2C(=O)Nc2cccc(S(=O)(=O)N3CCOCC3)c2)cc1 | 0.26 |
| NC(=O)C1CCN(c2nc(-c3cccs3)nc3sc4c(c23)CCCC4)CC1 | 2.33 |
| Cc1oc2nc[nH]c(=O)c2c1C(=O)OC(C)C(=O)N1CCOCC1 (stereo not drawn) | -0.06 |
| COc1cc(OC)c(OC)cc1C=C1C(=O)NC(=S)NC1=O | -0.16 |
| COc1cccc(-c2nc(CSc3nnc(-c4ccco4)n3Cc3ccccc3)cs2)c1 | -0.16 |
| Cc1nc(COc2ccc(C(=O)Nc3ccc(S(=O)(=O)Nc4cccc(F)c4)cc3)cc2)cs1 | -0.14 |
| Nc1nc(COC(=O)c2cccc(NC(=O)c3cccs3)c2)nc(Nc2ccccc2)n1 | 0.42 |

| SMILES | TSA(with NAD+) / Primary screening (TSA) / delta Tm (K) |
| --- | --- |
| C=CCOc1ccc(C(=O)C2=C(O)C(=O)N(CCN3CCOCC3)C2c2ccco2)cc1 (stereo not drawn) | -0.01 |
| COc1ccc(-c2csc3nc(C)nc(N4CCN(C5CCS(=O)(=O)C5)CC4)c23)cc1OC (stereo not drawn) | -0.09 |
| COC(C)CN (stereo not drawn) | -0.12 |
| O=C(COC(=O)c1cccc(S(=O)(=O)NCc2ccccc2)c1)NC12CC3CC(CC(C3)C1)C2 | -0.25 |
| COc1ccccc1-c1noc(C(C)NC(=O)C(C)NC(C)=O)n1 (stereo not drawn) | -0.01 |
| O=C(Nc1cc(S(=O)(=O)N2CCOCC2)ccc1O)C1=COCCO1 | -0.16 |
| Cc1ccc(C(=O)Nc2ccc(N3CCN(Cc4ccccc4)CC3)cc2)cc1NC(=O)c1ccco1 | 0.12 |
| NC(=O)C1CN(c2nc(C3CC3)nc3sc4c(c23)CCCC4)CCO1 (stereo not drawn) | -0.19 |
| Cc1ccc(OCCN)cc1 | 0.15 |
| O=C(CCc1nc2ccccc2o1)N1CCN(C(c2ccc(F)cc2)c2ccc(F)cc2)CC1 | -0.01 |
| COC(=O)c1ccccc1Nc1ccnc(Cl)n1 | -0.11 |
| Cc1nn(-c2ccc(F)cc2)c(C)c1CNCc1ccccc1 | -0.23 |
| COCCCn1ccc(Nc2nc(C)nc3[nH]ccc23)n1 | -0.03 |
| NC(=O)C1CCN(c2nc(CN3CCCCC3)nc3sc4c(c23)CCC4)CC1 | -0.19 |
| CCC(=O)c1ccc(OCC(=O)NNC(=O)c2cc(C)oc2C)cc1 | -0.03 |
| CN1CCC(Sc2ccc3ccccc3c2)C1=O (stereo not drawn) | -0.19 |
| O=C1NC(=O)c2ccccc2/C1=C\NNC(=O)C12CC3CC(CC(C3)C1)C2 | 0.48 |
| Cc1n[nH]c(=O)c(C(=O)NNC(=O)CC23CC4CC(CC(C4)C2)C3)c1C | 0.19 |
| OC(CNc1ncccn1)c1ccc(Cl)cc1 (stereo not drawn) | -0.04 |
| Cc1cnc(N2CCC(Oc3ccnc(C(N)=O)c3)CC2)s1 | -0.16 |
| O=C(CN1CCCCCC1=O)N1CCN(c2cnccn2)CC1 | -0.04 |
| NC(=O)CCN(Cc1ccccc1)C(=O)COC(=O)C12CC3CC(C1)CC(c1ccccc1)(C3)C2 | -0.03 |
| Cc1ccc(C23CC4CC(CC(C(=O)OCC(N)=O)(C4)C2)C3)cc1C | -0.16 |
| Cc1ccc(C(=O)Nc2ccc(NC(=O)NCC3CCCO3)cc2)cn1 (stereo not drawn) | 0.55 |
| NC(=O)C1CCN(c2ncnc3sc4c(c23)CCCC4)CC1 | 0.32 |

| SMILES | TSA(with NAD+) / Primary screening (TSA) / delta Tm (K) |
| --- | --- |
| NC(=O)NCc1ccc(C(=O)Nc2nc(-c3c[nH]c(C(N)=O)c3)cs2)cc1 | 0.11 |
| O=C(Oc1ccc2oc3ccccc3c2c1)c1ccc([N+](=O)[O-])cc1 | -0.08 |
| Cc1ccc(N(C)S(=O)(=O)c2cccc(C(=O)Nc3cccc(C#N)c3)c2)cc1 | 0.28 |
| O=C(Nc1cccc(S(=O)(=O)N2CCOCC2)c1)c1cn(-c2ccccc2)nc1-c1ccc(F)cc1 | 0.39 |
| O=C(Cc1c[nH]c2ccccc12)N1CCc2[nH]c3ccccc3c2C1 | 0.37 |
| CN1C(=O)c2oc3ccccc3c(=O)c2C1c1ccccc1F (stereo not drawn) | 0.01 |
| O=C1/C(=C/c2ccc(OC(F)F)cc2OC(F)F)Oc2cc(O)ccc21 | 0.37 |
| Cc1ccc(N(C)S(=O)(=O)c2cccc(C(=O)Oc3ccc4c(C)cc(=O)oc4c3)c2)cc1 | 0.16 |
| Oc1cccc2c1Cc1c-2nc2ccc(Cl)cc2c1-c1ccccc1Cl | 0.52 |
| N#Cc1c2c(c(Cl)n3c1nc1ccccc13)CCCC2 | 0.03 |
| Cc1ccc(N(C)S(=O)(=O)c2cccc(C(=O)Nc3ccccc3Cl)c2)cc1 | -0.13 |
| COC(=O)c1cc(NC(=O)CN2C(=O)NC(C)(c3ccc4ccccc4c3)C2=O)cc(C(=O)OC)c1 (stereo not drawn) | 0.19 |
| Cc1ccc(C23CC4CC(CC(C(=O)OC(C)C(=O)Nc5ccc(S(N)(=O)=O)cc5)(C4)C2)C3)cc1C (stereo not drawn) | 0.43 |
| Cc1ccc(-c2nn(-c3ccccc3)cc2C=C2C(=O)NC(=O)NC2=O)o1 | -0.59 |
| Cc1ccc(N(C)S(=O)(=O)c2cccc(C(=O)Nc3ccc4c(c3)C(=O)N(C)C4=O)c2)cc1 | 0.89 |
| Cc1cc(N(C)C)n2nc(C(F)(F)F)c(-c3ccccc3)c2n1 | -0.05 |
| COc1cccc(NC(=O)c2cccc(S(=O)(=O)N(C)c3ccc(C)cc3)c2)c1 | -0.06 |
| CC1CCC(C(N)=O)CN1c1ncnc2ccsc12 (stereo not drawn) | 0.05 |
| O=C(CCc1c[nH]c2ccccc12)Nc1nnc(-c2ccccc2)o1 | 0.39 |
| CC(C)Cn1c(SCC(=O)Nc2sc3c(c2C(N)=O)CCC3)nnc1N1CCOCC1 | -0.18 |
| COc1ccc2nc(C)c(C(=O)NC34CC5CC(CC(C5)C3)C4)cc2c1 | -0.28 |
| O=C(CCc1ccc2c(c1)OCO2)N1CCc2[nH]c3ccccc3c2C1 | -0.01 |
| COc1ccc(NC(=O)CC23CC4CC(C2)CC(CC(=O)Nc2ccc(OC)cc2)(C4)C3)cc1 | -0.11 |
| CC(C(=O)NC(c1ccccc1)C1CC1)n1cnc2ccccc21 (stereo not drawn) | 0.05 |
| Cc1c(C=C2C(=O)NC(=S)NC2=O)c2ccccn2c1C(=O)c1cccc([N+](=O)[O-])c1 | -0.03 |

| SMILES | TSA(with NAD+) / Primary screening (TSA) / delta Tm (K) |
| --- | --- |
| Cc1sc2nc(CN3CCCC3)nc(N3CCC(C(N)=O)CC3)c2c1C | 0.12 |
| O=C(Nc1cccc(S(=O)(=O)N2CCOCC2)c1)c1cc(-c2ccccc2)nn1-c1ccccc1 | -0.04 |
| CC(N)c1nnn[nH]1 (stereo not drawn) | -0.05 |
| Cc1cccc(-c2nc3ccccc3n3c(C)nnc23)c1 | -0.13 |
| O=C(NN/C=C1/C(=O)N(c2cccc(C(F)(F)F)c2)C(=O)c2ccccc21)c1cccc(S(=O)(=O)Nc2ccccc2Cl)c1 | 0.99 |
| CN(c1ccccc1)S(=O)(=O)c1cccc(NC(=O)c2ccc(C(N)=O)cc2)c1 | -0.01 |
| COc1ccnc(N2CCN(C(=O)c3ccc(C(N)=O)s3)CC2)n1 | -0.13 |
| Cc1cccc(-n2ccnc2SCC(=O)Nc2ccc(S(=O)(=O)Nc3nccs3)cc2)c1C | 0.13 |
| CC(=O)c1ccc(NC(=O)C(C)OC(=O)c2cccc(S(=O)(=O)NC(C)C34CC5CC(CC(C5)C3)C4)c2)cc1 (stereo not drawn) | 0.19 |
| Nc1nc(-c2c(-c3ccccc3)[nH]c3ccccc23)cs1 | 0.16 |
| Cc1cccc(C(=O)OCc2ccc(C(=O)Nc3ccccc3)cc2)c1 | -0.03 |
| CS(=O)(=O)c1ccc(NCCNC(=O)C23CC4CC(C2)CC(c2ccccc2)(C4)C3)c([N+](=O)[O-])c1 | 0.18 |
| CCCN1CCN(CCCOc2ccccc2)CC1 | -0.12 |
| COc1ccc(N(C)S(=O)(=O)c2cccc(C(=O)Nc3cccc(C#N)c3)c2)cc1 | 0.35 |
| Cc1nc(N2CCC(NC(N)=O)CC2)c2c3c(sc2n1)CCCC3 | -0.03 |
| CN(c1ccccc1)S(=O)(=O)c1cccc(NC(=O)c2cccc(C#N)c2)c1 | 0.08 |
| CN(c1ccccc1)S(=O)(=O)c1cccc(C(=O)Nc2ccccc2)c1 | -0.01 |
| O=C1/C(=C/c2ccc(Br)cc2F)Cc2c(O)cccc21 | 0.11 |
| COc1ccc(N(C)S(=O)(=O)c2cccc(C(=O)Nc3ccc(-n4cnnn4)cc3)c2)cc1 | 0.76 |
| CC1(C)CC(=O)C(=CNNC(=O)CC23CC4CC(CC(C4)C2)C3)C(=O)C1 | -0.06 |
| O=C(COC(=O)c1cc(-c2ccc(Cl)cc2)nc2ccccc12)NNC(=O)c1cccs1 | 0.16 |
| O=c1c2ccncc2ncn1CC(O)c1cccc(Cl)c1 (stereo not drawn) | -0.03 |
| COc1ccc(NC(=O)c2ccccc2NC(=O)COC(=O)C23CC4CC(CC(O)(C4)C2)C3)cc1 | -0.04 |
| CSc1cccc(NC(=O)c2cccc(S(=O)(=O)N(C)c3ccc(C)cc3)c2)c1 | 0.19 |
